# TDP1 inh = blocks human tyrosyl-DNA phosphodiesterase 1. 350,000 compounds, 0.28% hits. Q9NUW8. recombinant TDP1, AlphaScreen DNA substrate cleavage. Potency, µM (doses to about 130 µM), without a hit: at the top dose activity change, negative = inhibition, hits mostly inhibitors. AID 485290; note: potency is the fitted concentration of half-maximal effect; % is set by controls: 0 for no effect and ±100 for the full control effect; nearly all actives have a fitted effect of over 40% in size
# Target sequence (Q9NUW8 whole entry, looked up): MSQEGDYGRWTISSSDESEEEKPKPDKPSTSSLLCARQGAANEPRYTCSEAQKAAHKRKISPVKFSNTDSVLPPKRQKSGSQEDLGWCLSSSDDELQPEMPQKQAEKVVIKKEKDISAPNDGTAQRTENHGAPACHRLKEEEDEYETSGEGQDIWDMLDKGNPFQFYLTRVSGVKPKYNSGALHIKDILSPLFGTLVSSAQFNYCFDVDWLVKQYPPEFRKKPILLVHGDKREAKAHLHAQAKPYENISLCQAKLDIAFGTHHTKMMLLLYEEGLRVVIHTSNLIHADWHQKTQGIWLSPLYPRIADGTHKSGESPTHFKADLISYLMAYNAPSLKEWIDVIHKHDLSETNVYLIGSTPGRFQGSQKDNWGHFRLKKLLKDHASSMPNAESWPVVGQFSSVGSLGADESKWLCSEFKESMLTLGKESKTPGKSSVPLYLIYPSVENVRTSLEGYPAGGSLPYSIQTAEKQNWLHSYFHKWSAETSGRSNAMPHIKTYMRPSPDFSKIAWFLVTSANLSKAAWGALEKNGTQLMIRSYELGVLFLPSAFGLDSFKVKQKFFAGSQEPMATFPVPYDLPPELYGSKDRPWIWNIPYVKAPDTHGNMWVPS
#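 Tdp1 1 nM final; 15 min RT w/ cpd; substrate 15 nM, 5 min; beads 10 ug/ml, 10 min; AlphaScreen read. Neg ctrl: no enzyme.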
# TGFb inhibitor = blocks TGF-b signaling | HepG2 CAGA-GFP TGF-b/SMAD3 reporter, GFP fluorescence, 18 h; TGF-beta stimulated, 500 pg/mL final | Potency, µM (series often up to 46.1 µM), without a hit: at the top dose activity, negative = inhibition, most hits filed as inhibitors | 410,000 compounds, 1.2% hits; note: potency is the fitted concentration of half-maximal effect; % is set by controls: 0 for no effect and ±100 for the full control effect; nearly all actives have a fitted effect of over 65% in size
#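 Using HEPG2 CAGA-GFP reporter cells at 1000 cells/well, we pinned test compounds, stimulated with recombinant TGF-beta (500 pg/mL final) and measured total well GFP after 18 h.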
# DT40 TDP1 no CPT = qHTS for Inhibitors of human tyrosyl-DNA phosphodiesterase 1 (TDP1): qHTS in cells in absence of CPT; DT40 Tdp1-/- hTDP1 cells, no CPT, ATP luminescence, 48 h; Potency, µM (doses to about 46.2 µM), for inactives: at the highest dose activity change, negative = growth inhibition, hits mostly inhibitors; 420,000 compounds, 15% hits; note: potency is the fitted concentration of half-maximal effect; % is set by controls: 0 for no effect and ±100 for the full control effect; nearly all actives have a fitted effect of over 55% in size
#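 Readout: luminescence from CellTiter-Glo after 30 min in the dark at RT. Cells: DT40 Tdp1-/- with stable hTDP1, 400/well. Exposure: compounds alone, ≥48 hr, 37 °C.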
# TDP1 cell CPT = DT40-hTDP1 cell growth loss with CPT | chicken DT40 Tdp1-/-;hTDP1 cells + 20 nM CPT, ATP luminescence, 48 h | Potency, µM (highest dose often 46.2 µM), inactives show at the top dose activity change, negative = growth inhibition, hits mostly inhibitors | 420,000 compounds, 12% hits; note: potency is the fitted concentration of half-maximal effect; % is set by controls: 0 for no effect and ±100 for the full control effect; nearly all actives have a fitted effect of over 55% in size
#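 Chicken DT40 Tdp1-/- cells stably complemented with human TDP1 were seeded at 400 cells/well in medium containing 20 nM camptothecin, exposed to pin-transferred compounds, and grown at 37 °C for at least 48 hr. Viability was read as ATP luminescence.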
# IL-1B inflam inh = inflammasome signaling inhibition, IL-1 beta readout. THP-1 LPS/ATP IL-1B secretion, AlphaLISA, 16 h; stronger effect = lower value. 360,000 compounds, 4.7% hits. activity change, % at 57.5 µM; in the data active = activity change below about -50%; inconclusive = mostly about -30% to -49%; note: % is set by controls: 0 for no effect and ±100 for the full control effect
#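 Secreted IL-1B measured by AlphaLISA bead assay after 16 h compound exposure of THP-1 cells; compounds (final up to 57.5 uM) added 1 h before LPS (250 ng/mL) and ATP (1.25 mM) stimulation; lower signal means less secretion.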
# HepG2 viability = counter-screen for TGF-b inhibitors: cytotoxicity in HepG2 cells; HepG2 CAGA-GFP viability, ATP luminescence, 18 h; Potency, µM (highest dose often 46.1 µM), for inactives: at the top dose activity change, negative = cytotoxicity, most hits filed as cytotoxic; AID 588856; 410,000 compounds, 0.76% hits; note: potency is the fitted concentration of half-maximal effect
#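 HepG2 CAGA-GFP cells (1000/well, DMEM with 1% FBS) received compound, then TGF-beta at 500 pg/mL final, and were incubated 18 hours at 37 degrees C. Viability was read by CellTiter-Glo luminescence. Media-only wells were set as complete cell-killing and DMSO as no toxicity.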
# * = called active by the depositor; i = inactive; ? = inconclusive; nt = no result shown; [ ] = another dose, or the depositor's remark. Compounds with a hit are over-represented: about 18% of the library has one in this group of screens. Unless noted, calls come from the whole dose curve; as a rule, active = well fitted curve in the direction sought with a large enough effect; inconclusive = small, poorly fitted or top-dose-only effect, or another doubt; inactive = no such curve, though single readings can be large; an effect the other way counts as inactive or inconclusive.
SMILES,TDP1 inh,TGFb inhibitor,DT40 TDP1 no CPT,TDP1 cell CPT,IL-1B inflam inh,HepG2 viability
Cc1ccc2c(c1)c1c(c(=O)n(-c3ccccc3C)c(=O)n1CC(=O)NCc1ccccc1)n2C,3%,-5%,18µM*,?,nt,2%
COc1cccc(C(C(=O)NC2CCCC2)N(C(=O)c2ccco2)c2ccccc2)c1OC (centres undefined),-7%,6%,?,?,?,-21%
COc1c(F)c(F)cc2c(=O)c(C(=O)O)cn(C3CC3)c12,nt,1%,-17%,2%,-7,-31%
N#Cc1cc2ccncc2c2ccccc12,nt,-17%,8.2µM*,?,-26,-28%
CCCC(=O)Nc1ccccc1-c1nnn(CC(=O)Nc2ccc(OC)cc2)n1,6%,5%,21µM*,?,7,-10%
COc1ccc(S(=O)(=O)Nc2ccc3c(c2)n(C)c(=O)n3C)cc1F,nt,0%,?,23µM*,-14,-10%
CCS/C(N)=N/N=C/c1cc(C)ccc1O,7%,-9%,0.82µM*,0.58µM*,-55*,-56%
Cc1ccc(NC(=O)Cn2cc3c(n2)CCC(C)C3)cc1C (centres undefined),8%,-2%,0%,-24%,nt,-11%
N#Cc1ccc(C23CC4(C2)[C@H](CN(P(=O)(c2ccccc2)c2ccccc2)[C@@H]4c2ccccc2)C3c2ccc(Cl)nc2)cc1 (some centres undefined),12%,13µM*,?,23µM*,?,-29%
CCOc1ccc(S(=O)(=O)N(C)CC(=O)NC2CC2)cc1,1%,9%,-4%,3%,1,14%
O=[N+]([O-])c1ccccc1/C=N/Nc1nnc(-c2ccccc2)c(-c2ccccc2)n1,3%,23%,1.6µM*,2.1µM*,10,-2%
Cc1nc2c3ccccc3n(CCN3CCCCC3)c2s1,4%,nt,nt,nt,nt,nt
Cc1oc2c(c1C(=O)NCc1cccnc1)C(=O)c1ccccc1C2=O,nt,0.28µM*,1µM*,0.92µM*,-81*,0.45µM*
Cc1cccc(Cn2nc(C)n3c(cc4cc(C)ccc43)c2=O)c1,5%,-3%,-21%,-1%,nt,-3%
COCCCNC(=O)c1ccc(Cn2c(SCc3cccc(C)c3)nc3cccnc32)cc1,6%,-20%,?,?,nt,-36%
CCN1CCN(C(=S)NC(=O)c2cccc(Br)c2)CC1,2%,-4%,?,?,12,-4%
CC(=O)Nc1cccc(C(=O)/C=C/c2cccs2)c1,4%,?,21µM*,?,-105*,-12%
CC(C)C[C@H]1CN([C@@H](Cc2ccccc2)CN2CCC[C@H]2CN2C(=O)C(=O)NC[C@@H]2Cc2ccc(O)cc2)C(=O)C(=O)N1CCc1ccccc1,nt,nt,?,?,-4,nt
CC(C)(C)NC(=O)C(C1CC1)n1c(=O)c(-c2ccccc2)nc2ccccc21 (centres undefined),nt,nt,?,?,-9,nt
CCOC(=O)c1ccc(NC(=O)Cn2cccc2)cc1,7%,-5%,16µM*,15µM*,12,2%
O=C(COC(=O)c1cncc(Br)c1)NCc1ccc(F)cc1,-3%,3%,-12%,0%,9,2%
Cc1cc(C(=O)N/N=C/C=C/c2ccccc2)n[nH]1,3%,26%,-9%,-5%,-23,6%
OC[C@@H]1O[C@@H](n2cnc3c(NC4CCCC4)ncnc32)[C@H](O)[C@H]1O,-11%[56.1 µM],nt,-16%,1%,nt,nt
CCOc1ccc(OCC)c(NC(=O)C(NS(=O)(=O)c2cccs2)c2ccccc2)c1 (centres undefined),3%,-16%,?,-22%,nt,-36%
O=C(OCCOc1cccc(Cl)c1)c1cc(S(=O)(=O)N2CCCCC2)ccc1N1CCOCC1,nt,7%,8.2µM*,15µM*,-14,-32%
SMILES,TDP1 inh,TGFb inhibitor,DT40 TDP1 no CPT,TDP1 cell CPT,IL-1B inflam inh,HepG2 viability
Cc1c(Cl)cccc1NC(=S)NNc1ncc(C(F)(F)F)cc1Cl,8%,?,?,?,-69*,-13%
NC(N)=N/N=C/c1cc([N+](=O)[O-])ccc1O,-1%,-2%,2%,5%,0,-1%
Cc1ccc(NC(=O)C2CC(=O)N(Cc3ccccc3)C2)cc1S(=O)(=O)N1CCCCCC1 (centres undefined),3%,?,?,29µM*,-52*,-36%
COC(=O)c1ccc(-c2nc3ccc(C)cc3o2)cc1,0%,-2%,8.2µM*,10µM*,-16,-2%
C=CCNc1nc(NCc2cccc(OC)c2)c2sc(-c3ccccc3)cc2n1,nt,?,4.1µM*,5.8µM*,-108*,11µM*
COc1cc(/C=C(\C#N)C(=O)N2CCOCC2)ccc1OCc1ccccc1,-3%,-10%,-20%,1%,-17,-17%
Cc1ccc(NC(=O)C2CC(=O)N(C(C)C)C2)cc1C (centres undefined),nt,-7%,-17%,-15%,-65*,2%
CN(CCCN1CCCCC1)C(=O)c1cc(COc2ccc(F)cc2F)on1,2%,-1%,-5%,-8%,10,-8%
CC(C)(C)OC(=O)C[C@H]1C/C=C\C[C@H](CC(=O)NCCO)C(=O)NC[C@@H](c2ccccc2)OC1=O,0%,?,-10%,-1%,-6,5%
Cc1cc(=O)[nH]c2nnc(SCC(=O)Nc3ccc(OC(F)(F)F)cc3)n12,3%,-6%,-4%,12%,nt,-4%
Cc1ccc(Oc2ccc(-c3nc(N)nc(N)n3)cc2)cc1C,5%,0%,-21%,-25%,0,-40%
Cc1ccc(C(=O)Nc2cccc(-c3nc(CNC(=O)c4ccc(F)cc4Cl)c(C)o3)c2)s1,nt,nt,0%,10%[9.04 µM],nt,nt
CC(C)[C@H](O)C1=CCCCC1=O,4%,nt,nt,nt,nt,nt
CCN(c1cccc(C)c1)c1ncnc2c1cnn2-c1cccc(Cl)c1,-3%,4%,?,?,nt,0%
O=[N+]([O-])c1ccc(CSC2=NCCS2)cc1,nt,1%,2%,6%,-4,-10%
C=CCn1c(=NC(=O)c2cccc(N3C(=O)CCC3=O)c2)sc2cccc(OC)c21,0%,-20%,15µM*,23µM*,-99*,-24%
CC1(C)CC(=O)c2cc(C(=O)Nc3ccc(Cl)cc3)c(=O)[nH]c2C1,4%,17%,2%,-1%,nt,7%
CC1=C(C(=O)OCc2ccccc2)C(c2cccc([N+](=O)[O-])c2)NC(=O)N1 (centres undefined),nt,2%,18µM*,?,-2,-5%
